Here are results for 14 compounds from PubChem BioAssay.

Assay [1] concerns Wnt5a (protein binding on small-molecule microarray). The assay is described as follows: Wnt5a binders on small-molecule microarray, primary screen, biophysical, 635/667 nm fluorescence (AID 1142).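 Note: fluorescence read at 667 nm with signal to noise per printed feature.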 Particulars: 635 nm fluorescence, higher = more signal.
The nature of assay [2]: cell viability in Huh7 cells, primary screen, cytotoxicity control for HCV replication inhibitor project, CellTiter-Glo luminescence, basal, 48 h (AID 1143).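 Note: Huh7 hepatoma cells carrying a hepatitis C replication reporter with no stimulus; test concentration not given here.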 The conditions noted are these: Huh7 HCV replicon, higher = more signal, called active from +8 up or from −8 down.
The nature of assay [3]: P. aeruginosa biofilm formation inhibitors, primary screen, PAO1 strain, BacTiter-Glo luminescence, LB-PBS (AID 1144). Particulars: 12 h, higher = more signal.
Assay [4] in a line: CREB reporter modulators without forskolin, primary screen, cell-based, PC12, CRE-LacZ reporter, unstimulated (AID 1145). The conditions noted are these: no forskolin, luminescence, 4.5 h, higher = more signal, called active from +8 up or from −8 down.
Assay [5] can be described thus: CREB reporter modulators under forskolin, primary screen, cell-based, PC12, CRE-LacZ reporter, forskolin-stimulated (AID 1146).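 Note: PC12 cells with 6xCRE LacZ reporter stimulated by forskolin 10 µM; beta-galactosidase reporter signal reflecting CREB driven transcription.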 Particulars: luminescence, 4.5 h, higher = more signal, called active from +8 up or from −8 down.
The target in assay [6] is Streptavidin (Streptomyces avidinii) (UniProt P22629). The assay is described as follows: streptavidin binders on small-molecule microarray, primary screen, artefact control for SMM compound annotation, biophysical, 635/667 nm fluorescence (AID 1147).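 Note: signal reflects streptavidin binding to arrayed compounds as a control protein.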 Particulars: streptavidin binding, higher = more signal.
Assay [7] is described as follows: small-molecule binders of probe aInhba, primary screen, biochemical, small-molecule microarray, 635/667 nm fluorescence (AID 1148).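 Note: score merges 667nm spot fluorescence with signal-to-noise for antibody binding to printed compounds.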 Particulars: higher = more signal.
Assay [8] has as its target Torsin-1A (Homo sapiens) (UniProt O14656). The assay is described as follows: torsin A binders from cell lysate, primary screen, small-molecule microarray, wild-type, 635/667 nm (AID 1149). The conditions noted are these: COS7 hTOR1A-WT lysate, 635 nm fluorescence, higher = more signal.
Assay [9] has the same target. Nature of the assay: small-molecule binders of mutant TOR1A in lysate, primary screen, cell lysate, small-molecule microarray, COS7 lysate, 635/667 nm fluorescence (AID 1150).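 Note: score pools 667 nm emission and signal to noise measuring lysate protein binding.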 The conditions noted are these: COS7 hTOR1A mutant lysate, 635 nm fluorescence, higher = more signal.
Assay [10] has as its system Sonic hedgehog protein (Shh). The assay is described as follows: small-molecule binders of Shh protein, primary screen, biochemical, small-molecule microarray, 635/667 nm fluorescence (AID 1151).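 Note: Shh protein binding to compounds spotted on small-molecule microarray slides; score combines spot fluorescence intensity with signal-to-noise across triplicate slides.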 The conditions noted are these: small-molecule microarray binding, 635 nm fluorescence; higher = more signal.

Active and inactive are the calls of the source. Unless noted, the rule behind the calls is not given here.

Sequence of Streptavidin (Streptomyces avidinii) (P22629 whole entry, looked up): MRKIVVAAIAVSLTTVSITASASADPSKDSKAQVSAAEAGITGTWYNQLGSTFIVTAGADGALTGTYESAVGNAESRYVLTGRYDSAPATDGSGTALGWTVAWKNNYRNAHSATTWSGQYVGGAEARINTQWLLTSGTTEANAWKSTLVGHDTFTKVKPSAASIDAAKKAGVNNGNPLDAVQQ
Sequence of Torsin-1A (Homo sapiens) (O14656 whole entry, looked up): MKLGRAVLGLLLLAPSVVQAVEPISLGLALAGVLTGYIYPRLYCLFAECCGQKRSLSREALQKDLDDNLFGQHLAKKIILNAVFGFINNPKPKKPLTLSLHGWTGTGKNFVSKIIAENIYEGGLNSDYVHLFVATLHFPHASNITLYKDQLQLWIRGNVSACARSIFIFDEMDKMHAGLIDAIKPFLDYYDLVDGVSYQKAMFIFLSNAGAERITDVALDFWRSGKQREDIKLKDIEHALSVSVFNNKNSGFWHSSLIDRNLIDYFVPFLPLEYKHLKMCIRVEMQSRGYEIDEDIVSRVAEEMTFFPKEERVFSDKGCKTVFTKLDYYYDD

Take `O=C1O[C@@H](c2ccccc2)[C@@H](c2ccccc2)N2[C@@H](c3ccc(O)cc3)[C@]3(C(=O)Nc4ccc(C#CC5=CCCCC5)cc43)[C@@H](C(=O)Nc3nc4ccccc4s3)[C@H]12`: the composite z-score in [1] amounted to 0.61; in assay [6], 1.26; in assay [7], 1.37; in assay [8], 0.828; in assay [9], 0.221; in assay [10], 1.59. The z-score is -1.77 (inactive) in [2], -1.05 (inactive) in [3], -1.02 (inactive) in assay [4] and -1.09 (inactive) in [5].
In the case of `COc1ccc([Si](C)(C)[C@@H]2[C@@H](CC(=O)N(CCO)Cc3ccccc3)O[C@]3(C(=O)N(Cc4ccc(N5CCOC5=O)cc4)c4ccccc43)[C@H]2C)cc1`, the composite z-score in [1] came out at 0.0838; in assay [6] it was 0.601; in [7] it was 0.027; in assay [8], 0.436; in [9], 0.0783; in [10] it was 1.95. Moreover, the z-score in assay [2] was -5.01 (inactive); in assay [3] it was 0.0675 (inactive); in assay [4], 7.59 (inactive); in assay [5], 0.331 (inactive).
On to `CC(C)C[C@@H]1NC(=O)[C@@H]2C[C@H](C(=O)NCCCC[N+](C)(C)C)[C@H](c3cccc(OCCO)c3)N2C1=O`, for which the composite z-score was 0.379 in assay [1]; 0.154 in assay [6]; -0.025 in assay [7]; 1.3 in assay [8]; 0.66 in assay [9]; 2.11 in assay [10]. The z-score in assay [2] was 0.347 (inactive); in [3], -0.595 (inactive); in [4], -0.943 (inactive); in assay [5], -0.231 (inactive).
With `COC(=O)C(CC#Cc1ccc2c(c1)[C@]1(C(=O)N2)[C@H](C(=O)N2CCc3cc(OC)c(OC)cc3C2)[C@H]2C(=O)O[C@H](c3ccccc3)[C@H](c3ccccc3)N2[C@@H]1c1ccc(OCCO)cc1)C(=O)OC`, the composite z-score stood at 0.5 in assay [1]; 1.28 in assay [6]; 0.246 in assay [7]; 1.28 in assay [8]; 0.251 in assay [9]; 1.64 in [10]. Moreover, the z-score in assay [2] is -0.201 (inactive); in [3], -0.895 (inactive); in assay [4], 0.865 (inactive); in [5], -0.474 (inactive).
Consider `CC(C)c1ccc(NN2C(C(O)c3cccs3)C=CC3C(=O)N(c4ccccc4)C(=O)C32)cc1` (stereo not given), for which the composite z-score in assay [1] is 0.119; in [6] it was 1.78; in assay [7], 0.152; in [8], 0.248; in assay [9], 0.182; in assay [10] it was -0.04. Moreover, the z-score was -0.506 (inactive) in assay [2], -0.579 (inactive) in assay [3], 0.812 (inactive) in [4] and 0.311 (inactive) in assay [5].
As for `COCCOC(=O)N1C(=O)[C@@]2(c3cc(C#Cc4ccc(OC)cc4)ccc31)[C@H](c1ccc(OCCO)cc1)N1[C@H](c3ccccc3)[C@H](c3ccccc3)OC(=O)[C@H]1[C@@H]2C(N)=O`, the composite z-score in [1] amounted to 0.41; in [6], 0.879; in assay [7], 0.187; in assay [8], 0.428; in assay [9] it was 0.835; in assay [10], 1.96. For the same compound, the z-score is -2.73 (inactive) in [2], 0.854 (inactive) in assay [3], -1.15 (inactive) in [4] and -1.28 (inactive) in assay [5].
Turning to `CC(C)CCC[C@@H](C)[C@H]1CC[C@@]2(C)C3=C(CC[C@]12C)[C@@]1(C)CC[C@H](OC(=O)C(C)(C)C)C(C)(C)C1CC3` (stereo not given in full), the composite z-score in assay [1] was 0.228; in [6] it was 0.122; in assay [7] it was -0.186; in assay [8] it was 0.89; in assay [9], 0.31; in assay [10], 0.836. The z-score in [2] was -2.46 (inactive); in [3] it was -0.738 (inactive); in [4], 0.12 (inactive); in assay [5], -1.2 (inactive).
As for `O=C1O[C@H](c2ccccc2)[C@H](c2ccccc2)N2[C@H]1[C@@H](C(=O)N1CCCCCCC1)[C@]1(C(=O)Nc3ccccc31)[C@H]2c1ccc(O)cc1`, the composite z-score came out at 2.61 in assay [1]; 4.14 in assay [6]; 2.28 in assay [7]; 3.49 in assay [8]; 3.61 in [9]; 1.55 in assay [10]. In addition, the z-score was -1.21 (inactive) in [2], 0.387 (inactive) in assay [3], -0.0566 (inactive) in assay [4] and -0.599 (inactive) in assay [5].
For `O=C1C2C=CC(C(O)c3ccccn3)N(Nc3ccccc3)C2C(=O)N1c1ccccc1` (stereo not given), the composite z-score in assay [1] was -0.234; in [6] it was -0.065; in assay [7], 0.0013; in [8], -0.265; in assay [9], -0.382; in assay [10], -0.367. The z-score was 0.915 (inactive) in assay [2], -0.574 (inactive) in assay [3], 1.02 (inactive) in assay [4] and 0.497 (inactive) in assay [5].
On to `C=CC[C@]1(C(=O)NCC(O)CO)N=C(c2ccc(OCCCO)cc2)O[C@H]1c1ccccc1N=[N+]=[N-]` (stereo not given in full), for which the composite z-score in [1] is 0.257; in [6], 1.4; in assay [7], 0.215; in assay [8] it was 0.16; in assay [9], 1.46; in assay [10] it was -0.723. Moreover, the z-score in assay [2] is -1.4 (inactive); in assay [3], -0.323 (inactive); in assay [4], 1.24 (inactive); in assay [5] it was -0.652 (inactive).
With `O=C1O[C@H](c2ccccc2)[C@H](c2ccccc2)N2[C@H]1[C@@H](C(=O)N1CCN(c3ncccn3)CC1)[C@]1(C(=O)Nc3ccc(C#CCCO)cc31)[C@H]2c1ccc(OCCO)cc1`, the composite z-score turned out to be 1.02 in assay [1]; 1.19 in [6]; 0.221 in [7]; 0.949 in assay [8]; 0.938 in assay [9]; 1.39 in assay [10]. The z-score in [2] was 0.505 (inactive); in assay [3] it was -0.339 (inactive); in assay [4], -0.471 (inactive); in [5], 0.344 (inactive).
Take `O=C1O[C@@H](c2ccccc2)[C@@H](c2ccccc2)N2[C@@H](c3ccc(O)cc3)[C@]3(C(=O)Nc4ccc(C#CC5(O)CCCCCC5)cc43)[C@@H](C(=O)N3CCN(c4ncccn4)CC3)[C@H]12`: the composite z-score in assay [1] was 0.149; in assay [6], 0.849; in assay [7], -0.144; in assay [8], 1.42; in [9] it was 0.743; in assay [10] it was 0.358. For the same compound, the z-score is -1.37 (inactive) in assay [2], -0.775 (inactive) in [3], -0.231 (inactive) in [4] and 0.204 (inactive) in assay [5].
Turning to `NC(=O)[C@H]1[C@@H]2C(=O)O[C@@H](c3ccccc3)[C@@H](c3ccccc3)N2[C@@H](c2ccc(O)cc2)[C@]12C(=O)Nc1ccc(C#CC3(O)CCCCCC3)cc12`, the composite z-score in [1] is 0.0428; in [6], 0.387; in assay [7], 0.0074; in [8], 0.375; in [9] it was 1.37; in assay [10] it was 1.46. Also, the z-score is -4.82 (inactive) in assay [2], -0.947 (inactive) in assay [3], 0.272 (inactive) in assay [4] and 1.09 (inactive) in assay [5].
With `CN(C)CCCCCCNC(=O)[C@@H]1C[C@@H]2C(=O)NCC(=O)N2[C@@H]1c1ccc(O)cc1`, the composite z-score was 0.781 in assay [1]; 0.28 in [6]; -0.102 in [7]; 0.97 in [8]; 1.32 in assay [9]; 1.93 in assay [10]. The z-score is -0.981 (inactive) in assay [2], -0.162 (inactive) in assay [3], 0.147 (inactive) in assay [4] and 0.625 (inactive) in [5].
